The text below walks through data of PubChem BioAssay.

This is one part of the list. Calls of active or inactive are those of the source. Rule as the data show it, unless noted: active = inhibition above about 33%; inactive = the rest.

What is called inhibition is the relative decrease from the control value, in per cent.

COUP transcription factor 2 (Homo sapiens), sequence (P24468 whole entry, looked up): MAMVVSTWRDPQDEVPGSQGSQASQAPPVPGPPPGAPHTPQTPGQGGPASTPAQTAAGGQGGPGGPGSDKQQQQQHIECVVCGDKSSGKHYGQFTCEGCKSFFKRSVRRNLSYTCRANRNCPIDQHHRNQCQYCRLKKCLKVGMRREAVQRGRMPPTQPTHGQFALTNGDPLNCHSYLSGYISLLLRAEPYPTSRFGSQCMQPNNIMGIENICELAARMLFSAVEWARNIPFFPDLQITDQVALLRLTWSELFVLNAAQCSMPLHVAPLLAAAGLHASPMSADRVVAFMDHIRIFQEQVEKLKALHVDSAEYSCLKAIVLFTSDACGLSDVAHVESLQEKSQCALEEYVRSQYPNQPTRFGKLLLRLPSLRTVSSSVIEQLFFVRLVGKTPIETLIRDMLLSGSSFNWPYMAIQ

Tested on in the first assay: not listed separately
The assay is described as follows: compounds suppressing VP16-driven luciferase signal – cell-based, luminescence, high throughput, counter-screen for LRH-1 inverse agonist project (AID 651615). Particulars: Gal4-VP16 luciferase reporter cells, at 3.6 µM, hits give high values. A general note: Counterscreens check selectivity or assay interference.
For `On1ccccc1=S`, the inhibition was 87.5% (active). Take `COc1ccc(CCNC(=O)CSc2nnc(CNc3ccc(Cl)cc3)o2)cc1OC`: the inhibition was -2.14% (inactive). Same read-out and setting: as for `Cc1cc(NCCCCCCCNc2cc(C)nc3cc([N+](=O)[O-])ccc23)c2ccc([N+](=O)[O-])cc2n1`, the figure is 39.7% (active); as for `CC(Cl)C(=O)Nc1ncc(C(F)(F)F)cc1Cl` (stereo not given), -7.63% (inactive); as for `CCN1CCN(c2ccc(S(=O)(=O)N3CCCCC3)cc2NC(=O)/C=C/c2ccc([N+](=O)[O-])cc2)CC1`, 3.5% (inactive).

`CC1CCCC(C)N1C(=O)COC(=O)Cc1ccc(F)cc1` (stereo not given): the inhibition was 3.23% (inactive).

With `Cc1c(Cl)cccc1NC(=O)CSc1sc2c(O)cc(=O)[nH]c2c1C#N`, the inhibition is 6.14% (inactive). On the same count and under the same terms, the result for `Cc1cccc(-c2cc(NCCc3cccnc3)n3nccc3n2)c1` reads -2.05% (inactive); that for `CC(=O)N1CCN(c2ccccc2NC(=O)c2cc3ccccc3o2)CC1`, 2.75% (inactive).

`Cc1ccc(-c2csc(NC(=O)c3ccc([N+](=O)[O-])o3)n2)cc1`: the inhibition was -19.4% (inactive). The same measure, in the same setting: as for `CC(=O)N1c2ccc(S(=O)(=O)N3CCC(C(=O)Nc4cccc(C)n4)CC3)cc2CC1C` (stereo not given), the figure is 51.9% (active). The same measure, in the same setting: as for `CCn1cc(Br)c(C(=O)Nc2ccccc2C(=O)OC)n1`, the figure is -5.16% (inactive); as for `O=C(C(=Cc1ccccc1)CN1CCCCC1)c1ccccc1`, 82.8% (active); as for `CCOc1ccc(OCCC(=O)OCC(=O)Nc2ccc3c(c2)OCCO3)cc1`, -6.23% (inactive). The same measure, in the same setting: the result for `O=C(CN1C(=O)NC2(CCCC2)C1=O)NCCc1ccc(F)cc1` reads 5.08% (inactive); that for `COc1ccc(/C=C/C(=O)c2cc(F)ccc2OC(=O)c2ccccc2C)cc1OC`, 40.4% (active). For the compound `Cc1c(NC(=O)C(C)OC(=O)c2ccc([N+](=O)[O-])s2)c(=O)n(-c2ccccc2)n1C` (stereo not given), the inhibition was -10.5% (inactive).

With `O=C(c1ccccc1Br)N1CCN(c2ccc([N+](=O)[O-])c(N3CCOCC3)c2)CC1`, the inhibition was -4.88% (inactive). The same measure, in the same setting: as for `COc1ccc(NC(=O)CSc2n[nH]c(-c3ccccn3)n2)cc1`, the figure is 2.72% (inactive).

Take `CCCCNC(=O)CSc1nc2ccc(NC(=O)CSc3nnc(COc4ccccc4C)n3C)cc2s1`: the inhibition is -5.17% (inactive). On the same count and under the same terms, as for `COc1cc2oc(-c3ccc(O)cc3)cc(=O)c2c(O)c1OC`, the figure is -45.5% (inactive). Same read-out and setting: as for `O=C(Nc1ccc(N2CCN(Cc3ccccc3F)CC2)cc1)c1ccc([N+](=O)[O-])o1`, the figure is 32.6% (active); as for `CCn1c2ccccc2c2cc(/C=N/n3c(-c4cc(C)[nH]n4)n[nH]c3=S)ccc21`, 7.75% (inactive); as for `Nc1nc2ccccc2n1/N=C/c1ccc([N+](=O)[O-])s1`, -3.2% (inactive).

In the case of `CC1(C)Cc2ccccc2-c2nnnn21`, the inhibition is -5.72% (inactive).

As for `CN1CCN(c2nc(-c3ccccc3O)nc3ccccc23)CC1`, the inhibition is 39.5% (active). Still for that read-out and setting: the result for `COc1cc(C(=O)NC2CCN(C)CC2)ccc1Nc1ncc2c(n1)N(CCc1ccccc1)CCC(=O)N2C` reads -166% (inactive); that for `Cc1cc2oc(C(=O)NCc3ccncc3)c(C)c2cc1C`, 3.82% (inactive). Same read-out and setting: the result for `O=C(CCl)Nc1ccc2c(c1)OCO2` reads -14.7% (inactive); that for `O=C(NCc1cccnc1)c1cccc2c1C(=O)N(C1CCCCC1)C2`, -8.24% (inactive); that for `COC(=O)CC1(C(=O)OC)Oc2ccc(Br)cc2C(=O)N1c1cc(Cl)c(Cl)cc1Cl` (stereo not given), 20.2% (inactive). On the same count and under the same terms, as for `O=C(Nc1cccc2ccccc12)c1ccc([N+](=O)[O-])o1`, the figure is -3.59% (inactive); as for `Cc1ccc2c(c1)N(C)/C(=C/c1cccc[n+]1C)S2`, 67% (active); as for `O=C(NCC1CCCO1)c1ccc(NC(=O)c2cccc([N+](=O)[O-])c2)cc1` (stereo not given), -2.03% (inactive).

Regarding `CC(C(=O)N1CCCc2c1c(=O)oc1ccc(O)cc21)N1CCc2ccccc2C1` (stereo not given), the inhibition is -3.51% (inactive).

Tested on in a further assay: not listed separately
As to the kind of experiment: VP16-driven transactivation reporter suppression – cell-based, luminescence, HEK293, counter-screen for COUP-TFII antagonist project (AID 687007; in the data active = inhibition above about 13%). Particulars: HEK293 Gal4-VP16 luciferase reporter, at 8.5 µM, hits give high values.
Turning to `O=C(CCC(=O)N1CCN(S(=O)(=O)c2ccc(Cl)cc2)CC1)NCc1cccc(C(F)(F)F)c1`, the inhibition is 7.21% (inactive). On the same count and under the same terms, as for `OC[C@@H]1CN(Cc2ccc(-c3ccccc3)cc2)C[C@H](n2cnc3c(NC4CCCC4)ncnc32)O1`, the figure is 4.62% (inactive); as for `COc1ccccc1CNc1nc(Nc2ccccc2Cl)c2sccc2n1`, -3.83% (inactive). Same read-out and setting: as for `O=C1C=C(c2ccnc3cc(Cl)ccc23)C[C@@H](c2ccc3c(c2)OCO3)C1`, the figure is 2.65% (inactive). The same measure, in the same setting: as for `Cn1c(Cc2cccc3ccccc23)nnc1SCC(=O)N1CCN(c2cccc(Cl)c2)CC1`, the figure is -7.02% (inactive).

Another assay has as its target COUP transcription factor 2 (Homo sapiens) (UniProt P24468). The assay is described as follows: retest of COUP-TFII reporter suppressors – cell-based, luciferase reporter, HEK293, triplicate, confirmation (AID 687008;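 active = mean inhibition over three repeats above a set limit taken from the earlier primary screen, cut at about 38% in these data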;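 also: 100% = cells given the luciferase reporter alone without the COUP-TF2 vector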). The following applies: HEK293 NGFI-A luciferase reporter, luminescence; at 8.5 µM; hits give high values. A general note: In a reporter assay the amount or activity of a reporter protein is the signal.
Regarding `O=C(CCC(=O)N1CCN(S(=O)(=O)c2ccc(Cl)cc2)CC1)NCc1cccc(C(F)(F)F)c1`, the inhibition is 53.4% (active). Same read-out and setting: as for `OC[C@@H]1CN(Cc2ccc(-c3ccccc3)cc2)C[C@H](n2cnc3c(NC4CCCC4)ncnc32)O1`, the figure is 63.3% (active). For the compound `COc1ccccc1CNc1nc(Nc2ccccc2Cl)c2sccc2n1`, the inhibition is 29.8% (inactive). On the same count and under the same terms, as for `O=C1C=C(c2ccnc3cc(Cl)ccc23)C[C@@H](c2ccc3c(c2)OCO3)C1`, the figure is 44.8% (active); as for `Cn1c(Cc2cccc3ccccc23)nnc1SCC(=O)N1CCN(c2cccc(Cl)c2)CC1`, 30.3% (inactive).
